Bioassay records (PubChem)
Shown are actives, neighbours in structure and some others; about 12% of the full set was active somewhere.
FMDV antiviral: foot and mouth disease virus antiviral activity. actives 1.2% (n = 410,000). Potency, µM (doses to about 57.9 µM), for inactives: top-dose activity change, negative = inhibition, actives largely listed as inhibitors. FMDV antiviral cell-based qHTS; calls by dose curve; tested in HEK293T cells; note: read-out not given here; potency is the fitted concentration of half-maximal effect; % is set by controls: 0 for no effect and ±100 for the full control effect; nearly all actives have a fitted effect of over 45% in size
Shiga inhibitor: Shiga toxin inhibition. actives 9.2% (n = 290,000). inhibition, % at 38.7 µM. Vero cells, Shiga toxin protein synthesis inhibition reporter; in the data active = inhibition mostly above about 28%, no sharp cut-off; inactive = mostly below about 43%; note: 0% is about no effect
CHX counter: counter-screen hit for Shiga toxin inhibitors, cycloheximide; cell reporter, cycloheximide protein synthesis inhibition counterscreen; max response, %; actives 12% (n = 300,000); AID 2314; in the data active = max response mostly above about 13%, no sharp cut-off; inactive = mostly below about 14%; note: read at 38.3 µM for the half of the compounds with a filed dose; 0% is about no effect
Sm TGR inh: S. mansoni TGR enzyme inhibition; Q962Y6; actives 3% (n = 360,000); purified TGR, DTNB reduction, TNB absorbance 405 nm; Potency, µM (highest dose often 114 µM), inactives show at the top dose activity change, negative = inhibition, hits mostly inhibitors; active = well fitted inhibition curve with a large enough effect; inconclusive = small, poorly fitted or top-dose-only effect; inactive = no such curve, though single readings can be large or run the other way; note: potency is the fitted concentration of half-maximal effect; % is set by controls: 0 for no effect and ±100 for the full control effect; nearly all actives have a fitted effect of over 60% in size
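TGR 20 nM + NADPH 100 uM (dispensed conc.), cpd preinc 15 min RT; start with NADPH (500 uM addition) then DTNB (15 mM addition). Kinetic TNB absorbance, 405 nm filter. Four-parameter Hill fit across titration.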
* hit, by the source's call; ? = inconclusive; . = no result shown; [ ] = remark or other dose.

SMILES | FMDV antiviral | Shiga inhibitor | CHX counter | Sm TGR inh
COc1ccc(Br)c2c1-c1nc(NC(=O)c3cccc(C)c3)sc1C2 | -7% | . | . | -5%
COc1cccc(/C=N/NC(=O)c2cccc3ccccc23)c1 | -20% | 8 | 13 | -26%
COC(=O)CCC(=O)Nc1sc2c(c1C#N)CCCC2 | -18% | -8 | 22 | 5%
O=C(COC(=O)Cn1ccc(=O)[nH]c1=O)Nc1ccc(F)cc1 | 6% | . | . | .
COCCn1c(C)cc(C(=O)CSc2n[nH]c(N)n2)c1C | 40% | -1 | 13* | -32%
Cc1ccc(-c2ccc(SCC(=O)NCC3CCCO3)nn2)cc1 (stereo not given) | 24% | 36 | 16 | 6%
COc1cc(-c2cccc(Cl)c2)cc2c1OCCN(C(=O)CCn1ccc(C)n1)C2 | -15% | . | . | .
Cn1c(C(=O)N/N=C/c2ccccc2)cc2ccccc21 | 9% | 44 | 21* | ?
CCOc1cc(C(=O)NCCc2sc(-c3ccc(F)cc3)nc2C)cc(OCC)c1OCC | -23% | . | . | -1%
CCOC(=O)c1sc(NC(=O)c2cc(CC)on2)c(C(=O)OCC)c1C | -11% | . | . | 8%
COc1ccc(C2=NN(C(=O)CCC(=O)O)C(c3ccccc3OC)C2)cc1 (stereo not given) | 6% | 2 | -1 | -1%
COc1ccc(OC)c(NC(=O)Cn2c(CCC(=O)O)ccc2-c2ccc(C)cc2)c1 | -12% | -5 | 1 | -27%
C=C(C)CNC(=O)CCc1nnc(C2(c3ccc(Cl)cc3)CCC2)o1 | 48% | 75* | 44* | -17%
COCCNC(=O)c1nn(-c2ccc(Cl)cc2)nc1CO | -1% | . | . | 9%
C/C=C\C(=O)Nc1cccc(C2=NOC3(C2)C[C@@H](C(N)=O)N(C(=O)c2ccccc2)C3)c1 (stereo not given in full) | -3% | -2 | -4 | 5%
O=C(c1cc2ccccc2oc1=O)N1CCN(c2ncccn2)CC1 | 85% | 86* | 34* | -5%
O=C(Nc1ccccc1C(=O)N1CCOCC1)c1cc2ccccc2o1 | -15% | 2 | -3 | 0%
O=[N+]([O-])c1ccc(N/N=C2\CC3CC=CC23)cc1 (stereo not given) | 40% | 82* | 42* | -14%
CC(C)c1ccc(C2C3=C(CC(c4ccco4)CC3=O)Nc3nc(C(F)(F)F)nn32)cc1 (stereo not given) | . | -9 | 9 | .
Cc1ccc(C)c(N2CCN(C(=O)Cn3cccc3)CC2)c1 | ? | -14 | -3 | 40µM*
Cc1[nH]n(-c2ccccc2)c(=O)c1C(C[N+](=O)[O-])c1ccc(Br)cc1 (stereo not given) | ? | -16 | -5 | ?
C=CCn1c(C)cc(C2=NNC(=NC(C)(C)C)SC2)c1C | ? | 7 | 1 | -4%
Cc1ccsc1/C=C1\Oc2cc(O)ccc2C1=O | 47% | . | . | .
O=C(N/N=C/c1c(O)n(Cc2ccc(F)cc2)c(=O)[nH]c1=O)c1ccccc1O | 17% | 50 | 9 | 35µM*
COc1ccc(-c2cnc3ccccc3n2)cc1NC(=O)CNC(=O)c1ccccc1 | 65% | 36 | 36* | 5%
SMILES | FMDV antiviral | Shiga inhibitor | CHX counter | Sm TGR inh
CC(=O)N1CCN(c2ccc(NC(=O)c3ccc(C(C)(C)C)cc3)cc2)CC1 | . | 45* | 32* | -20%
CC(NC(=O)c1ccco1)c1nnc2n1CCN(Cc1ccc(Cl)cc1)CC2 (stereo not given) | 2% | . | . | .
COc1cc2sc(NC(=O)c3ccco3)nc2cc1Cl | 68% | 102* | 45* | 9%
O=S(=O)(c1ccc(Br)cc1)c1nc(-c2ccco2)oc1NCCCn1ccnc1 | 40% | . | . | 22µM*
O=C(CSc1ccc(-c2ccc(F)cc2)nn1)N1CCOCC1 | 30% | 100 | 20* | 2%
CCCCNC(=O)c1cc2cc(OC)ccc2[nH]1 | 17% | 23 | 14* | 18%
CC(C)(C)Cc1nc(-c2ccccn2)no1 | 5% | 76* | 34* | -27%
COC(=O)c1ccc(C)cc1 | 3% | . | . | .
CC(=O)c1cccc(NC(=O)C(C)OC(=O)c2cccc(S(=O)(=O)N3CCN(C)CC3)c2)c1 (stereo not given) | -3% | . | . | 50µM*
O=C(Cc1ccc(Br)cc1)N1CCCCCC1 | 47% | 60* | 46* | 4%
CC(=O)Nc1ccc(-c2csc(Nc3cccc(C)n3)n2)cc1 | 27% | 73* | 50* | 5%
O=C(c1ccc([N+](=O)[O-])cc1[N+](=O)[O-])N1CCc2ccccc21 | -9% | -10 | -3 | -10%
O=C(N/N=C/c1ccco1)c1ccccc1OCc1ccccc1Cl | -29% | -30 | 19* | -6%
COc1cc(-c2nn3c(-c4ccccc4)nnc3s2)cc(OC)c1OC | 5% | -10 | -1 | -2%
CCOc1ccc(-c2cc(C(=O)NCc3ccccc3Cl)c3ccccc3n2)cc1 | -4% | . | . | 3%
Cc1ccc(C)c(NC(=S)Nc2ncccc2C)c1 | 75% | 134* | 36* | -23%
Cc1ccc(C(=O)Nc2ccncc2)c(C)c1 | -1% | 18 | 8.9* | 0%
CC1CCC(O)C/C1=C\C=C1/CCCC2(C)C1CCC2C(C)/C=C/C(C)C(C)C (stereo not given) | . | 4 | 13 | .
N#Cc1ccc(C(=O)NCC2CCCCC2)cc1 | 40% | 51* | 11* | 11%
Cc1ccc(CONC(=O)c2ccc(C)cc2)cc1 | 58% | . | . | 2%
COc1ccc(C(=O)Nc2nc3ccccc3s2)cc1 | -71% | 22 | 8 | 10%
COc1cccc(CNc2nc3ccccc3n2CCN2CCCCC2)c1OC | -23% | 4 | -1 | -15%
O=C(CSc1ncnc2ccccc12)c1cccs1 | -39% | 31 | 14 | 0%
Cc1ccc2[nH]c(C(=O)N/N=C/c3ccccc3C(=O)O)c(-c3ccccc3)c2c1 | -15% | -2 | -6 | 0%
CN(Cc1ccccc1)C(=O)Cn1ncc2c3ccccc3n(Cc3cccc(Cl)c3)c2c1=O | 27% | . | . | 2%
SMILES | FMDV antiviral | Shiga inhibitor | CHX counter | Sm TGR inh
CCOc1ccc(-n2c(-c3ccccc3)nnc2-c2ccccc2)cc1 | -17% | 8 | -4 | 12%
Cc1ccc(C(=O)O/N=C(\N)c2ccccn2)c(C)c1 | 0.89µM* | -22 | -7 | 5%
Cc1c(O)ccc(C(=O)CN2CCN(c3ccccc3)CC2)c1O | 3% | 17 | -1 | 22µM*
COc1ccccc1OCc1ccc(C(=O)c2ccccc2)cc1 | 3% | . | 23* | 0%
Cc1ccsc1C(=O)NCCC(c1ccccc1)c1ccccc1 | -8% | -1 | -3 | -3%
Cc1ccc(CSCc2ccc(C(=O)O)o2)cc1 | 5% | -6 | -5 | ?
COc1ccc(-c2csc(NC(=O)c3ccco3)n2)cc1 | 30% | 50* | 55* | -2%
Cc1ccc(NC(=O)c2cc3c(-c4ccccc4)nn(-c4ccccc4)c3s2)cc1 | -6% | . | . | -2%
COc1ccc(NC(=O)COc2ccc(S(=O)(=O)NC3CCCCC3)cc2)cc1OC | 6% | . | . | 0%
Cc1csc(NC(=O)CSCc2c(C)noc2C)n1 | 7% | . | . | 4%
O=C1CC(c2cc(F)cc(F)c2)c2cc3c(cc2N1)OCO3 (stereo not given) | -18% | . | . | 3%
COc1ccc(NC(=O)c2ccc(Br)o2)cc1 | 40% | 96* | 36* | 1%
Cc1nn(-c2ccccn2)c2c1-c1nc(N)ncc1CC2 | 54% | 49* | 36* | 0%
COc1ccc(-c2cc3cc(OC)c(OC)cc3c(C)n2)cc1 | 30% | 75* | 34* | 0%
O=C(OCc1cc(=O)n2nc(-c3cccs3)sc2n1)c1ccccc1Cl | 1% | . | . | 0%
Oc1ccccc1C1=Nc2ncnn2C(c2ccc(F)cc2)C1 (stereo not given) | -28% | -4 | -3 | 14µM*
COc1cc(SC)ccc1C(=O)Nc1c(Cl)cncc1Cl | -10% | 0 | 11 | 0%
CC(=O)Oc1cccc(N2C(=O)C3C4C=CC(C4=C(C)C)C3C2=O)c1 (stereo not given) | -13% | 18 | 10 | -24%
COCCCn1c(-c2ccccc2)nc2ccccc2c1=O | -10% | 21 | -5 | -24%
